Laboratory results as given in PubChem BioAssay (NCI).
About 83,000 compounds went through this panel and 20% of them were active in at least one assay; those are over-represented in the sample as a whole.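 Interpretation: 100, growth as untreated; towards 0, rising growth inhibition; 0, no net growth; 0 to -100, cell death. Compounds scoring below 10 were considered active.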 Unmarked numbers belong to inactive results. Active and inactive are the calls of the source.

What follows are molecules tested on HL-60(TB) leukemia (assay: NCI-60 one-dose screen, 48 h (100 = growth as untreated, 0 = no growth, -100 = all killed)). Conditions: 10 µM unless noted.

Question: For `C#Cc1nc(C2=C(C)C(O)CC2)cs1` (centres undefined), which growth is on record?
Answer: Its growth is 94.2%.

Question: `CC(=O)NC(C)(C)C(=O)N1CCC[C@H]1C(=O)NC(C)(C)C(=O)N[C@@H](C)C(=O)NC(C)(C)C(=O)N[C@@H](C)C(=O)N[C@@H](CCC(N)=O)C(=O)NC(C)(C)C(=O)N[C@H](C(=O)NC(C)(C)C(=O)NCC(=O)N[C@@H](CC(C)C)C(=O)NC(C)(C)C(=O)N1CCC[C@H]1C(=O)N[C@H](C(=O)NC(C)(C)C(=O)NC(C)(C)C(=O)N[C@@H](CCC(N)=O)C(=O)N[C@@H](CCC(N)=O)C(=O)N[C@H](CO)Cc1ccccc1)C(C)C)C(C)C` was tested. Which growth did it give?
Answer: The growth was 95.6% [4.25 µM].

Question: Which growth does the source give for `CCOC(=O)C1=C(C)NC(C)=C(C(=O)OC(C)C)C1c1cccc(C#N)c1` (centres undefined) here?
Answer: The growth was 93.1%.

Question: `O=C(O)CC1CCN(c2ccc3nnc(Cl)n3n2)CC1` was tested. Which growth did it give?
Answer: Its growth is 104%.

Question: For `Nc1ccccc1NC(=O)c1ccc(NC(=O)C/C=C/c2cccnc2)cn1`, which growth is on record?
Answer: The growth was 8.93% (active).

Question: `Cc1cc(=O)[nH]c(O)c1C#N` was tested. Which growth did it give?
Answer: Its growth is 100%.

Question: With `O=C(Nc1ccc(Cl)c(C(F)(F)F)c1)Nc1ccc2oc(=O)ccc2c1` as the molecule, how does the growth read?
Answer: The growth was 26%.

Question: How did the growth turn out when `Cn1cc(-c2nnc(N)nc2-c2c[nH]c3ccc(F)cc23)c2cc(F)ccc21` was run?
Answer: The growth was 61.7%.

Question: How did the growth turn out when `COC(=O)C1CCCN(S(=O)(=O)/N=C2\NC(=O)NC2=C(Cl)Cl)C1` (centres undefined) was run?
Answer: The growth was 73.6%.

Question: How did the growth turn out when `O=C1Nc2ccccc2/C1=N\c1nnc(-c2ccccc2)o1` was run?
Answer: Its growth is 99.6%.

Question: For `Clc1ccc2oc3c(OCCCn4ccnc4)c4ccccc4nc3c2c1`, which growth is on record?
Answer: Its growth is 73.1%.

Question: `COc1cc(/C=N\NC(=O)c2ccc3nc(-c4ccc(Br)cc4)[nH]c3c2)cc(OC)c1OC` was tested. Which growth did it give?
Answer: Its growth is 27%.

Question: For `COc1cc2cc(Oc3ccc(NC(=O)Nc4cccc(C(F)(F)F)c4)cc3)c(C)nc2cc1OCCN(C)C`, which growth is on record?
Answer: Its growth is 133%.

Question: Which growth does the source give for `CC(C)(C)CC(C)(C)n1nnnc1C(Nc1nccs1)c1cc2cccc3ccc4cccc1c4c32` (centres undefined) here?
Answer: Its growth is 107%.

Question: With `C=CCn1c(-c2nc3ccc(C(=C(C#N)C#N)c4ccccc4)cc3[nH]2)cc2cc(Br)ccc21` as the molecule, how does the growth read?
Answer: Its growth is 59.2%.

Question: How did the growth turn out when `O=C(CSc1nnc(-c2ccc(Cl)cc2)n1-c1ccccc1)Nc1ccc(Br)cc1` was run?
Answer: Its growth is 81.4%.

Question: Which growth does the source give for `COc1ccc(/C=N\NC(=O)c2ccc3nc(-c4ccc(Br)cc4)[nH]c3c2)cc1` here?
Answer: The growth was 84.4%.

Question: `O=C1Nc2ccc(F)cc2/C1=C\C(=O)c1ccc(NS(=O)(=O)c2ccccc2)cc1` was tested. Which growth did it give?
Answer: Its growth is 33.1%.

Question: For `COC(=O)Nc1ccc(-c2nc(-c3cccc(O)c3)c(-c3ccnc(Br)c3)[nH]2)cc1`, which growth is on record?
Answer: Its growth is 28.1%.

Question: `Cc1occc1-c1nc2s/c(=C/c3ccc(-c4cc(C(F)(F)F)ccc4Cl)o3)c(=O)n2n1` was tested. Which growth did it give?
Answer: The growth was 106%.

Question: With `CC1(COc2ccc3ncc(C#Cc4cncc(C(=O)Nc5cc(C(C)(C)C)on5)c4)n3n2)COC1` as the molecule, how does the growth read?
Answer: The growth was 23%.

Question: How did the growth turn out when `O=C1[C@H]2Cc3c([nH]c4ccccc34)[C@@H](c3ccc(Br)cc3)N2C(=O)CN1C1CCN(CC2CCCCC2)CC1` was run?
Answer: Its growth is -70.6% (active).

Question: With `O=C(CCl)Nc1ccc(NC(=O)c2cc(Cl)ccc2O)c(Cl)c1` as the molecule, how does the growth read?
Answer: Its growth is 49.3%.

Question: For `CC1=Cc2ccccc2OC12C=Cc1ccccc1O2` (centres undefined), which growth is on record?
Answer: The growth was 106%.

Question: Which growth does the source give for `Cc1ccccc1NC(=O)/C=C/c1ccc(OCCOc2ccc3c(C)cc(=O)oc3c2)cc1` here?
Answer: The growth was 97.2%.

Question: Which growth does the source give for `Nc1nc(Nc2ccccc2SSc2ccccc2Nc2nc(N)nc(-c3ccccc3)n2)nc(-c2ccccc2)n1` here?
Answer: Its growth is 62.1%.

Question: `CN1CCN(Cc2ccc(NC(=O)c3cncc(C#Cc4cnc5ccc(N)nn45)c3)cc2C(F)(F)F)CC1` was tested. Which growth did it give?
Answer: Its growth is 2.82% (active).

Question: With `CCC(=C(c1ccc(OCCN2CCCCCC2)cc1)c1ccc(OCCN2CCCCCC2)cc1)c1ccc(Cl)cc1` as the molecule, how does the growth read?
Answer: Its growth is -38.8% (active).

Question: With `Cc1cc(Br)ccc1-n1cc(C#N)c(N)c1C(=O)c1ccc(Br)cc1` as the molecule, how does the growth read?
Answer: The growth was 110%.

Question: Which growth does the source give for `Cc1[nH]c(C(=O)Nc2ccccc2OCc2cccc(C(=O)N3CCC[C@@H](N)C3)c2)c(Cl)c1Cl` here?
Answer: The growth was -67.7% (active).

Question: For `C=C(C)[C@@H]1CC[C@]2(C(=O)O)CC[C@]3(C)[C@H](CC[C@@H]4[C@@]5(C)C/C(=C/c6ccccn6)C(=O)C(C)(C)[C@@H]5CC[C@]43C)[C@@H]12`, which growth is on record?
Answer: Its growth is 15.3%.

Question: How did the growth turn out when `Cc1cc(O)c(=O)cc2c1C[C@H]1CC(C)(C)/C=C/C[C@]3(C)Oc4cc(=O)c(O)cc(C)c4C[C@H]3C[C@H](O)[C@@]1(C)O2` was run?
Answer: Its growth is -31.8% (active).

Question: How did the growth turn out when `Clc1ccc2[nH]cc(-c3nn4cc(-c5ccncc5)nc4s3)c2c1` was run?
Answer: Its growth is 89.8%.

Question: How did the growth turn out when `CCCCCCNC(=O)Oc1ccc(/C(=C(\C)c2ccc(Cl)cc2)c2ccc(OCCN(C)C)cc2)cc1` was run?
Answer: The growth was -8.4% (active).

Question: Which growth does the source give for `Nc1cc(F)ccc1NC(=O)c1ccc(NC(=O)C/C=C/c2cccnc2)cc1` here?
Answer: Its growth is 13.4%.

Question: How did the growth turn out when `NC(=S)n1c(=O)n(-c2cccc(C(F)(F)F)c2)c(=O)c2cc(-c3ccc(F)cc3F)ccc21` was run?
Answer: The growth was -46.8% (active).

Question: For `CCN(CC)c1ccc(/C=N/NC(=O)c2ccc(S(N)(=O)=O)cc2)cc1`, which growth is on record?
Answer: Its growth is 2.37% (active).

Question: Which growth does the source give for `O=C1[C@@H]2Cc3c([nH]c4ccccc34)[C@H](c3c(Cl)cccc3Cl)N2C(=O)CN1C1CCN(CC2CCCCC2)CC1` here?
Answer: The growth was -25.1% (active).

Question: Which growth does the source give for `Cc1ccc(Cc2cnc(NC(=O)/C(C#N)=C/c3ccc(-c4ccc(Cl)cc4)o3)s2)cc1` here?
Answer: Its growth is 88.5%.
